Screening results (PubChem BioAssay)
Only some compounds are listed: those with a hit (about 6% of all), similar ones and a draw of the others.
D1 antagonist – blocks dopamine activation of the human D1 receptor. P21728. HEK293 TREx D1 cells, calcium flux, dopamine EC80; hits give low values. activity change, negative = inhibition, % at 10 µM. 360,000 tested, 3.2% active. AID 504652; in the data active means activity change below about -30%
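Calcium flux readout: force-coupled, inducible Hek293 Trex D1 line, cells induced overnight at 30 C with tetracycline, dye-loaded 30–90 min at RT. Antagonism scored against EC80 dopamine challenge given 180 s after compound.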
D3 ag – D3 dopamine receptor (human) agonism. P35462. D3R DiscoveRx beta-arrestin cells, luminescence, 90 min. max activation, %. 410,000 tested, 0.58% active. AID 652048; in the data active means max activation above about 30%
Target sequence (P35462 whole entry, looked up): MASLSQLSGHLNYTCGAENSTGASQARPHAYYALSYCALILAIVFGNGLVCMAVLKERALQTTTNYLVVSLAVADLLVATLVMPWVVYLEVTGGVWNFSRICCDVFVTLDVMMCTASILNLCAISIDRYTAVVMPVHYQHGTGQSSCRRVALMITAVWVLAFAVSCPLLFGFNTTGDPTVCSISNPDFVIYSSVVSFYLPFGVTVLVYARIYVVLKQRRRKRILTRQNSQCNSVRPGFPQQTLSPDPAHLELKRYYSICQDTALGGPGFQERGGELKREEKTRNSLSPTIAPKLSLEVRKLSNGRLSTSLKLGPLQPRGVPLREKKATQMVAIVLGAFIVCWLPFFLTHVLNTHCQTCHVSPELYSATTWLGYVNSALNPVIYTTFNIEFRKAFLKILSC
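Agonist mode: compounds and dopamine controls were applied to plated cells for 90 min at 37 degrees C after an overnight attachment at 1500 cells/well. Luminescent read-out followed 30 - 60 minutes at room temperature with DiscoveRx detection reagent.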
D1 agonist – agonists of human D1 dopamine receptor; P21728; HEK293 T-REx D1 cells, calcium flux, agonist mode; activation, % at 2 µM; 360,000 tested, 1% active; in the data active means activation above about 30%
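Tetracycline-induced HEK293 TREx D1 cells, force-coupled to calcium signalling, were dye-loaded with a no-wash calcium kit. Compound was pin-added after a 10 s baseline. Fluorescence was read kinetically at 1 cycle/s for 180 s, with calcium rises flagged as agonism.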
D1 PAM – human D1 dopamine receptor positive modulation; P21728; HEK293 TREx D1 cells, calcium flux, dopamine EC20 potentiation; potentiation, % at 10 µM; 360,000 tested, 0.036% active; AID 504651; in the data active means potentiation above about 30%
DRD3 antagonist – antagonists of human D3 dopamine receptor; P35462; D3R cells, DiscoveRx beta-arrestin luminescence, antagonist mode; hits give low values; max response, negative = inhibition, %; 360,000 tested, 2.5% active; AID 652054; in the data active means max response below about -50%; inconclusive means no clear call, values can overlap the other calls
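Cells plated overnight at 1500 cells/well, then exposed to library compounds with dopamine controls for 90 minutes at 37 degrees C. DiscoveRx reagent added for 30–60 minutes at room temperature; luminescence read, quantitative HTS format.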
Each line names hits and unclear results; the compound was inactive in the other large screens.

CC1(CC(=O)N/N=C/c2ccc(-c3cccc(C(F)(F)F)c3)o2)OCCO1	D1 antagonist -36.8
COc1ccc(NC(=O)CCc2c(C)nc3nc(CNC(=O)OC(C)(C)C)nn3c2C)cc1OC	none (no result: DRD3 antagonist)
Cc1nc2c(OCCC3CCCCC3)cccn2c1N(C)C(=O)CCC1CCCC1	DRD3 antagonist -66.8 (no result: D1 antagonist, D1 agonist, D1 PAM)
CSc1ccc(OC2(C)CCN(Cc3cc4ccccc4o3)C2)cc1 (configuration not stated)	DRD3 antagonist -74.1 (no result: D1 antagonist, D1 agonist, D1 PAM)
Cc1ccc(-n2cc(C(C)(C)C)[nH]c2=S)cc1	D1 antagonist -46
CCC(=O)N1CCc2cc(S(=O)(=O)NC(Cc3ccccc3)C(=O)NCc3cccc(OC)c3)ccc21 (configuration not stated)	none (no result: DRD3 antagonist)
CC1CCN(C(=O)CN(C)S(=O)(=O)c2cccc3nsnc23)CC1	none
O=C(NCC1CCN(Cc2ccc(F)cc2)CC1)c1cc2ccc3cccnc3c2[nH]1	none (no result: DRD3 antagonist)
C/C=C/c1ccc(OCCCCN2CC(C)CC(C)C2)c(OC)c1 (configuration not stated)	DRD3 antagonist -74
Cc1cc(NS(=O)(=O)c2ccc(NC(=O)C(C(C)C)N3C(=O)c4ccccc4C3=O)cc2)nc(C)n1 (configuration not stated)	DRD3 antagonist -75.5
O=C(NC(=S)NCc1nc2ccccc2[nH]1)c1ccc(F)cc1	D1 antagonist -68
Cc1ccc(S(=O)(=O)N/N=C/c2cc([N+](=O)[O-])ccc2O)cc1[N+](=O)[O-]	none
Cc1ccc(C(=O)c2sc(Nc3ccc(F)cc3)nc2N)c(C)c1	none (no result: DRD3 antagonist)
Nc1nonc1-n1nnc(C(=O)N/N=C/c2ccc(Br)cc2)c1-c1ccc2c(c1)OCO2	D1 agonist 47.1
COc1ccc(NS(=O)(=O)c2cnc(N)nc2)cc1Cl	none (no result: DRD3 antagonist)
O=C(C1CC1)N1CCc2cc(Br)cc(S(=O)(=O)Nc3ccc(F)c(F)c3)c21	D1 antagonist -31 (no result: DRD3 antagonist)
Cc1cccc(NC(=O)c2oc3ccc(S(=O)(=O)N4CCOCC4)cc3c2C)c1C	D3 ag 41.2
CCCCN1C(=O)/C(=c2\sc3nc(=O)c(-c4ccccc4)nn3c2=O)c2ccccc21	DRD3 antagonist -69
O=S(=O)(c1cccc2cccnc12)N1CCCCC1	none
COc1cc(C(C)=O)ccc1OCCN1CCC(Cc2ccccc2)CC1	DRD3 antagonist -77 (no result: D1 antagonist)
O=S1(=O)C[C@@H](O)[C@@H](Nc2ccccc2)C1	none
COc1ccc(C(=O)Nc2cccc(OCc3cc(=O)n4c5c(sc4n3)CCCC5)c2)cc1	D1 antagonist -30.2 (no result: DRD3 antagonist)
Cc1ccc(OCCCc2c(C)n[nH]c2C)cc1	none
COc1ccc(-c2nnn(CCC(=O)O)n2)cc1	none (no result: D1 antagonist)
S=C=Nc1ccc(N=C=S)cc1	none (no result: D1 antagonist, D1 agonist, D1 PAM, DRD3 antagonist)
N#Cc1ccc2c(c1)C[C@]1(c3ccsc3)OC3=C(C(=O)OC4(CCCCC4)C3)C2O1	D1 antagonist -32 (no result: D3 ag, DRD3 antagonist)
CCC(=O)Nc1ccc(-c2nnc3c4ccccc4c(C)nn23)cc1	D1 antagonist -39 (no result: DRD3 antagonist)
COc1ccc(C(=O)/C=C/C(=O)N(CC(=O)NC2CCCCC2)Cc2ccccc2)c(O)c1	DRD3 antagonist -115
COc1ccc(C(CNC(=O)Cc2ccccc2F)N2CCCCC2)cc1 (configuration not stated)	DRD3 antagonist inconclusive
CCOc1cc(C2c3c(n[nH]c3C)C(=O)N2c2ccc(C)cc2)ccc1O (configuration not stated)	D1 antagonist -78
CN(CC(=O)Nc1ccc(F)c(F)c1F)c1ncnc2sccc12	none
CC(=O)c1c(C)[nH]c(C(=O)Nc2ccccc2Cl)c1C	none
CCCCOc1ccc(C(=O)Nc2onc3c2CCCC3)cc1	none (no result: DRD3 antagonist)
O=c1[nH]nc(SCc2ccccc2)n1C1CC2C=CC1C2 (configuration not stated)	D1 antagonist -32
CCO[C@H]1OC(C(=O)NCc2ccccc2)=C[C@@H](C2CC2)[C@@H]1CCCO	D1 antagonist -44
COc1ccc(CNC(=O)CN(C)c2nn3c(=O)cc(C)nc3s2)cc1	none (no result: DRD3 antagonist)
